Experimental data taken from PubChem BioAssay (NCATS).
Where “and” joins values, the source holds several entries; their conditions need not be identical. Equal entries are not always repeated. Inconclusive results are not listed. Entries that show only a call come without a potency. Unmarked numbers belong to inactive results. Calls of active or inactive are those of the source. The call rests on the fitted dose curve; in most records, active means well fitted curve in the direction sought with a large enough effect; inconclusive means small, poorly fitted or top-dose-only effect, or another doubt; inactive means no such curve, though single readings can be large; an effect the other way counts as inactive or inconclusive.

Columns and labels:
[1] = molecular target: Cytochrome P450 3A7 (Homo sapiens) (UniProt P24462); test: Cytochrome P450 family 3 subfamily A member 7 (CYP3A7) small molecule antagonists: luciferase biochemical qHTS assay (AID 1963596); further: nearly all actives have a fitted effect of over 40% in size
Chain of Cytochrome P450 3A7 (Homo sapiens) (P24462 whole entry, looked up): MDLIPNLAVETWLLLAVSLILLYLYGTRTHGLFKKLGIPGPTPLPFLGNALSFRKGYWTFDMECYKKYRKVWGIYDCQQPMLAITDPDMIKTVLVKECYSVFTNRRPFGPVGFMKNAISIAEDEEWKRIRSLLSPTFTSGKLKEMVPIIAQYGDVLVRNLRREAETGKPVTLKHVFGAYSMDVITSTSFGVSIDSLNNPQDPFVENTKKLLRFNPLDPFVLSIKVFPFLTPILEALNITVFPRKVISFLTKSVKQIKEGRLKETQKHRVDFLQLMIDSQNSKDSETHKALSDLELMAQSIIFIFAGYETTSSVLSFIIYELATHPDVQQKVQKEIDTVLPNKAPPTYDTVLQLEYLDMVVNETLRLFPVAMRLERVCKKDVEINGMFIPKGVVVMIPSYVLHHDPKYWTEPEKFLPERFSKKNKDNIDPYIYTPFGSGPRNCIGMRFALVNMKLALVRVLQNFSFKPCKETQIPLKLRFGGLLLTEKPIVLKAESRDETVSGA
Procedure, shortened: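 Biochemical CYP3A7 activity measured with P450-Glo system: luciferin formed from proluciferin substrate in NADPH-driven reaction (1 h, room temperature) after 10 min compound preincubation. Signal in relative luminescence units.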

[2] = Viability qHTS for spleen associated tyrosine kinase inhibitor (SYKi) naive MV4-11 cells (AID 1963823); further: nearly all actives have a fitted effect of over 40% in size; further: potency means the concentration at half of the fitted maximal effect
Procedure, shortened: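 Read-out: CellTiter-Glo luminescence. Exposure: 72 hr, 37 C, 5% CO2, 95% humidity. Cells: MV4-11 without SYK inhibitor history, 500/well, qHTS format.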

[3] = Viability qHTS for spleen associated tyrosine kinase inhibitor (SYKi) drug resistant MV4-11 cells (AID 1963824); further: nearly all actives have a fitted effect of over 35% in size; further: potency means the concentration at half of the fitted maximal effect
Procedure, shortened: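 CellTiter-Glo luminescence, read 10 min after reagent addition, reports viability after a 72 hr compound exposure. Cells are an MV4-11 line made resistant to SYK inhibition, seeded at 500 per well onto compound-containing plates.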

[4] = Cellular viability qHTS for adrenocortical cancer (ACC) cell line SW-13 (AID 1963989); settings: SW-13 ACC cells viability, CellTiter-Glo, 48 h; activity (max response): active compounds read low; further: nearly all actives have a fitted effect of over 65% in size; further: potency means the concentration at half of the fitted maximal effect;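 on activity (max response): cells grown in serum-free medium with ITS supplement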
Procedure, shortened: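 Compound titrations (up to 46 uM final, in DMSO) were applied to SW-13 cells for 48 h at 37C/5% CO2. Reading used CellTiter-Glo after 20 min at room temperature; fitted curves yielded IC50 and efficacy.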

[5] = Cellular viability qHTS for adrenocortical cancer (ACC) cell line NCI-H295R (AID 1963990); further: nearly all actives have a fitted effect of over 60% in size; further: potency means the concentration at half of the fitted maximal effect
Procedure, shortened: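 Readout: CellTiter-Glo luminescence, 20 min RT. Exposure: 48 h, 37C/5% CO2. Cells: NCI-H295R, ITS-DMEM serum-free. Range: up to 46 uM. Analysis: 4PL fit, IC50 plus efficacy.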

| SMILES | Potency [1] | Potency [2] | Potency [3] | activity (max response) [4] | Potency [5] | activity change, negative = inhibition [1] | viability (% of control) [2] | viability, % of control [3] | activity change, negative = viability loss [5] | Potency [4] |
| --- | --- | --- | --- | --- | --- | --- | --- | --- | --- | --- |
| OCc1ccccn1 | inactive | inactive | inactive | -4.99% | inactive |  |  |  |  |  |
| CCOc1ccc(NC(=O)CC(C)O)cc1 (stereo not given) | inactive | inactive | inactive | -9.31% | inactive |  |  |  |  |  |
| Nc1c2c(nc3ccccc13)CCCC2O (stereo not given) | inactive | inactive | 0.841 µM (active) | 13% | inactive |  |  |  |  |  |
| OC[C@@H](O)[C@H](O)[C@H](O)[C@@H](O)CO | inactive | 5.96 µM (active) | 3.35 µM (active) | 1.26% and 9.11% | inactive |  |  |  |  |  |
| OCc1ccccc1O | inactive | inactive | inactive | 6.34% | inactive |  |  |  |  |  |
| CC(C)CCCC(C)CCCC(C)CCCCC(C)CCCC(C)CCCC(C)C (stereo not given) | inactive | inactive | inactive | 6.76% | inactive |  |  |  |  |  |
| O=C(O)Cc1cccc(-c2cc(CCCCCCc3ccc(O[C@H]4O[C@H](CO)[C@@H](O)[C@H](O)[C@@H]4O)c(-c4cccc(CC(=O)O)c4)c3)ccc2O[C@H]2O[C@H](CO)[C@@H](O)[C@H](O)[C@@H]2O)c1 |  |  |  | 8.49% |  | -19.9% [at 0.91 µM] | 99.5% [at 0.588 µM] | 113% [at 0.588 µM] | -4.2% [at 0.587 µM] |  |
| CCOC(=O)C(=O)CCCCCCl | inactive | inactive | inactive | 1.38% | inactive |  |  |  |  |  |
| NC[C@H]1O[C@H](O[C@H]2[C@H](O)[C@@H](O[C@H]3O[C@H](CO)[C@@H](O)[C@H](N)[C@H]3O)[C@H](N)C[C@@H]2N)[C@H](N)[C@@H](O)[C@@H]1O | inactive | inactive | inactive | -3.44% | inactive |  |  |  |  |  |
| Cc1nc2n(c(=O)c1CCN1CCC(c3noc4cc(F)ccc34)CC1)CCC[C@H]2O | inactive | inactive | inactive | 4.14% | inactive |  |  |  |  |  |
| CC1(C)CO[C@@H](CC(=O)O)CN1 | inactive | inactive | inactive | 8.37% | inactive |  |  |  |  |  |
| CCOc1cc(NC(C)=O)ccc1C(=O)OC | inactive | inactive | inactive | 1.95% | inactive |  |  |  |  |  |
| CC(=O)OCC(=O)Nc1cc(C#N)cc(NC(=O)COC(C)=O)c1Cl | inactive | inactive | inactive | -0.531% | inactive |  |  |  |  |  |
| CC(=O)N[C@@H](CS)C(=O)O | inactive | inactive | inactive | 15.1% | inactive |  |  |  |  |  |
| O=C(O)c1ccccc1OP(=O)(O)O | inactive | inactive | inactive | 16.4% | inactive |  |  |  |  |  |
| CCN(CC)CCNC(=O)c1cc(S(C)(=O)=O)ccc1OC | inactive | inactive | inactive | 12.2% | inactive |  |  |  |  |  |
| COc1cc2c(NC3CCN(CC4CCCCC4)CC3)nc(N3CCCN(C(C)C)CC3)nc2cc1OCCCN1CCCCC1 | inactive | 2.59 µM (active) | 3.66 µM (active) |  | 22.4 µM (active) |  |  |  |  | 7.08 µM (active) |
| CC(C)NC(=O)c1ccc(C=O)cc1 | inactive | inactive | inactive | 10.9% | inactive |  |  |  |  |  |
| C[C@@H](O)[C@H]1C(=O)N2C(C(=O)O)=C(S[C@@H]3CN[C@H](C(=O)N(C)C)C3)[C@H](C)[C@H]12 | inactive | inactive | inactive | 7.3% and 9.96% | inactive |  |  |  |  |  |
| NC1CCN(c2nc3c(cc2F)c(=O)c(C(=O)O)cn3-c2ccc(F)cc2F)C1 (stereo not given) | inactive | inactive | inactive | -6.92% | inactive |  |  |  |  |  |
| CN(C)C(=O)Oc1cccc([N+](C)(C)C)c1 | inactive | inactive | inactive | 16.2% | inactive |  |  |  |  |  |
| COc1ccc(O)cc1 | inactive | inactive | inactive | -1.22% | inactive |  |  |  |  |  |
| CC(=O)Oc1ccc(C)cc1 | inactive | inactive | inactive | 6.29% | inactive |  |  |  |  |  |
| C[C@@H]1CCC[C@H](C)N1 | inactive | inactive | inactive | 4.32% | inactive |  |  |  |  |  |
| Oc1ccccc1-c1nnco1 | inactive | inactive | inactive | 12.7% | inactive |  |  |  |  |  |
| Oc1ccc(Cl)c2cccnc12 | inactive | inactive | inactive | 4.85% | inactive |  |  |  |  |  |
| Cc1[nH]c(C)c(Cl)c(=O)c1Cl | inactive | inactive | inactive | 4.22% | inactive |  |  |  |  |  |
| O=C(O)/C=C/c1ccc(Cn2ccnc2)cc1 | inactive | inactive | inactive | 7.34% and 4.34% | inactive |  |  |  |  |  |
